Reference: PubChem BioAssay AID1662 (Broad Institute, 2009)
About 4,000 (1.3%) of roughly 300,000 compounds were called active. This is one part of a sample in which actives are shown more often than they occur. Values without a mark were called inactive.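 Rule for the calls: active = mean replicate score, as percent of positive control median, at least 50; inconclusive = mean below 50 but one replicate at or above 50; inactive = mean and every replicate below 50.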

assay: S. pyogenes SKKanGAS growth inhibitors in kanamycin, primary screen, streptokinase expression inhibitor project, SKKanGAS strain, BacTiter-Glo luminescence (AID 1662); details: 6 h, at 7.5 µM, hits give high values;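 note: strain carries kanamycin resistance gene driven by streptokinase promoter and grows in 40 µg/ml kanamycin; loss of luminescence reflects streptokinase promoter inhibition or plain growth inhibition; 0% = median of DMSO wells and 100% = positive control at its reference dose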

**Q.** With `COc1ccc(-c2cc(=O)oc3cc(OC(C)C(=O)Nc4ccc(CN5CCOCC5)cc4)ccc23)cc1` (stereo not drawn) as the molecule, how does the inhibition read?
**A.** Its inhibition is 15.3%.

**Q.** For `Cc1cccc(-n2nc3c(c2NC(=O)c2cc4ccccc4o2)CS(=O)(=O)C3)c1`, which inhibition is on record?
**A.** The inhibition was 1.09%.

**Q.** Which inhibition does the source give for `O=C(CC1SC(=Nc2ccccc2F)N(CCN2CCOCC2)C1=O)Nc1ccc(F)cc1F` (stereo not drawn) here?
**A.** The inhibition was -5.01%.

**Q.** With `N#Cc1ccc(Oc2cc(C(F)(F)F)nc(-c3ccccn3)n2)cc1` as the molecule, how does the inhibition read?
**A.** Its inhibition is -2.81%.

**Q.** For `CCS(=O)(=O)Nc1cccc(-c2cc(-c3ccccc3)c3cc(C)ccc3n2)c1`, which inhibition is on record?
**A.** The inhibition was 97.3% (active).

**Q.** Which inhibition does the source give for `Oc1cccc(/C=N/Nc2ccc(Cl)nn2)c1O` here?
**A.** Its inhibition is -9.25%.

**Q.** For `CCOC(=O)c1c(-c2ccc(C)cc2)csc1/N=C(\C)C1=C(O)c2ccccc2C1=O`, which inhibition is on record?
**A.** The inhibition was 8.34%.

**Q.** Which inhibition does the source give for `O=C(CCN1C(=O)[C@@H]2Cc3ccccc3CN2C1=O)NCc1ccccc1` here?
**A.** The inhibition was -1.78%.

**Q.** Which inhibition does the source give for `S=C1Nc2cc(Cl)ccc2Sc2ccccc21` here?
**A.** The inhibition was 3.58%.

**Q.** Which inhibition does the source give for `Cc1noc(C)c1CSCC(=O)Nc1ccc(Br)cc1Cl` here?
**A.** Its inhibition is 32.2%.

**Q.** For `O=C(/C=C/c1ccco1)Nc1cccc(-c2nc3ccccc3[nH]2)c1`, which inhibition is on record?
**A.** The inhibition was 16.2%.

**Q.** For `Cc1ccc2c(C)c(C(=O)N3CCN(c4ccncc4)CC3)oc2c1C`, which inhibition is on record?
**A.** Its inhibition is 4.31%.

**Q.** For `CC[C@H]1OC(=O)[C@H](C)[C@@H](O[C@H]2C[C@@](C)(OC)[C@@H](O)[C@H](C)O2)[C@H](C)[C@@H](O[C@@H]2O[C@H](C)C[C@H](N(C)C)[C@H]2O)[C@](C)(O)C[C@@H](C)[C@@H]2N[C@@H](COCCOC)O[C@H]([C@H]2C)[C@]1(C)O`, which inhibition is on record?
**A.** Its inhibition is 106% (active).

**Q.** With `Cc1occc(=O)c1OCc1c(Cl)cccc1Cl` as the molecule, how does the inhibition read?
**A.** The inhibition was 1.59%.

**Q.** Which inhibition does the source give for `COc1ccc(OC)c(NC(=O)c2ccc3c(c2)CCN3S(C)(=O)=O)c1` here?
**A.** The inhibition was -4.51%.

**Q.** Which inhibition does the source give for `COc1ccc(S(=O)(=O)NCC(=O)NC2CC2)cc1OC` here?
**A.** The inhibition was -2.16%.

**Q.** For `FC(F)(F)c1cc(-c2cccs2)nc(NCc2ccco2)n1`, which inhibition is on record?
**A.** Its inhibition is -2.9%.

**Q.** Which inhibition does the source give for `CCOC(=O)c1cnc(-c2ccccc2)nc1Oc1ccc(C)cc1` here?
**A.** Its inhibition is 20.4%.

**Q.** Which inhibition does the source give for `COc1ccc(S(=O)(=O)N2CCCCC2)cc1NC(=O)c1cc([N+](=O)[O-])ccc1N1CCOCC1` here?
**A.** Its inhibition is 12.2%.

**Q.** With `Cc1ccccc1C(=O)Nc1ccccc1Sc1ccccc1` as the molecule, how does the inhibition read?
**A.** The inhibition was 25.4%.

**Q.** With `Fc1ccccc1CNC(=S)Nc1ccc(Cl)cc1` as the molecule, how does the inhibition read?
**A.** The inhibition was 18%.

**Q.** With `COc1ccc2[nH]c3c(=O)n(Cc4ccco4)cnc3c2c1` as the molecule, how does the inhibition read?
**A.** Its inhibition is 17.1%.

**Q.** With `OC(CNCC1CCCO1)Cn1c2ccc(Br)cc2c2cc(Br)ccc21` (stereo not drawn) as the molecule, how does the inhibition read?
**A.** Its inhibition is 52.3% (active).

**Q.** Which inhibition does the source give for `COc1ccccc1CNC(=O)CSc1nc(=O)n(Cc2ccncc2)c2c1CCC2` here?
**A.** Its inhibition is 49.6% (active).

**Q.** Which inhibition does the source give for `Cc1ccc(CS(=O)(=O)c2ncc(Cl)c(C(=O)Nc3nnc(C)s3)n2)cc1` here?
**A.** Its inhibition is 2.36%.

**Q.** Which inhibition does the source give for `OCc1ccc(-c2ccccc2)c(-c2ccccc2)c1` here?
**A.** The inhibition was -11.9%.

**Q.** Which inhibition does the source give for `CCCCCCSc1nsc(N)n1` here?
**A.** Its inhibition is 5.66%.

**Q.** With `CCOc1ccc(C(=O)NC(=S)Nc2ccc(N3CCOCC3)c(Cl)c2)cc1[N+](=O)[O-]` as the molecule, how does the inhibition read?
**A.** The inhibition was 84% (active).

**Q.** Which inhibition does the source give for `Cc1ccc(/C=C/C(=O)Nc2ccc([N+](=O)[O-])c(NC(=O)/C=C/c3ccc(C)o3)c2)o1` here?
**A.** Its inhibition is 6.98%.

**Q.** Which inhibition does the source give for `Cc1cccc(CSc2nnc(NC(=O)CSc3nnc(C)s3)s2)c1` here?
**A.** The inhibition was 7.83%.

**Q.** For `CCCCC(=O)NNC(=S)NC(=O)C(c1ccccc1)c1ccccc1`, which inhibition is on record?
**A.** The inhibition was 85.9% (active).

**Q.** Which inhibition does the source give for `COCCN(CCOC)C(=S)Nc1ccccc1Cl` here?
**A.** The inhibition was -4.57%.

**Q.** For `COc1cc(-c2nnc(NC(=O)C3=COCCO3)o2)cc(OC)c1OC`, which inhibition is on record?
**A.** The inhibition was 2.37%.

**Q.** For `CSc1nc2ccc(NC(=O)c3c(F)cccc3F)cc2s1`, which inhibition is on record?
**A.** Its inhibition is -1.79%.

**Q.** With `O=C(NC(=S)Nc1cccc2c(O)cccc12)c1cccc(Br)c1` as the molecule, how does the inhibition read?
**A.** The inhibition was 63.3% (active).

**Q.** With `CCOc1ccccc1NC(=O)Cn1nnc(C(=O)NCc2cccs2)c1N` as the molecule, how does the inhibition read?
**A.** Its inhibition is -0.164%.

**Q.** With `CCn1cc(CCC(=O)NCc2ccc(F)cc2)c2ccccc21` as the molecule, how does the inhibition read?
**A.** Its inhibition is 0.859%.

**Q.** Which inhibition does the source give for `O=[N+]([O-])c1ccc(S(=O)(=O)Nc2cccc(-c3ccc(N4CCCC4)nn3)c2)cc1` here?
**A.** Its inhibition is 0.0506%.

**Q.** For `Cc1ccc2nc(-c3ccncc3)cc(C(=O)Nc3ccncc3)c2c1`, which inhibition is on record?
**A.** The inhibition was 1.9%.

**Q.** For `CCOC(=O)c1ccc2c(c1)nc(SCC(=O)NC(C)C)n2CC`, which inhibition is on record?
**A.** Its inhibition is -3.36%.

**Q.** With `CSc1ccc(S(=O)(=O)Nc2cccc(F)c2)cc1` as the molecule, how does the inhibition read?
**A.** Its inhibition is 7.04%.

**Q.** For `CC1CCN(c2ccc(-c3ccc(NC(=O)c4ccco4)cc3)nn2)CC1`, which inhibition is on record?
**A.** The inhibition was 70% (active).

**Q.** With `C=C(C)COc1ccc(-c2n[nH]c(C)c2-c2ccccc2)c(O)c1` as the molecule, how does the inhibition read?
**A.** The inhibition was 62.3% (active).

**Q.** For `Cc1cccc(OCC(=O)NC2CC(C)(C)NC(C)(C)C2)c1`, which inhibition is on record?
**A.** The inhibition was 1.54%.

**Q.** With `O=C(N/N=C/c1cc([N+](=O)[O-])ccc1O)/C(=C\c1cccs1)NC(=O)c1ccccc1` as the molecule, how does the inhibition read?
**A.** The inhibition was 83.5% (active).

**Q.** For `CN1CCC(CN)(N2CCN(c3ccccc3)CC2)CC1`, which inhibition is on record?
**A.** Its inhibition is -3.22%.

**Q.** Which inhibition does the source give for `CC(C)C1N=C2c3ccccc3N=C(SCC(=O)c3ccc(O)c(O)c3)N2C1=O` (stereo not drawn) here?
**A.** The inhibition was 19%.

**Q.** Which inhibition does the source give for `Cn1c(SCC(=O)Nc2ccc(Cl)cc2)nc(O)cc1=O` here?
**A.** The inhibition was 112% (active).

**Q.** Which inhibition does the source give for `Cc1ccc(C2CCN(C(=S)Nc3cccc(Cl)c3)C2)cc1` (stereo not drawn) here?
**A.** Its inhibition is 14.8%.

**Q.** Which inhibition does the source give for `CCOC(=O)c1[nH]cnc1C(=O)Nc1ccccc1C` here?
**A.** Its inhibition is 10.7%.

**Q.** For `O=C(Nc1nc2ccccc2s1)c1ccc2c(c1)OCO2`, which inhibition is on record?
**A.** The inhibition was -10.7%.

**Q.** For `Cc1ccc2nnn(Cc3cccc(C(C)(C)C)c3O)c2c1`, which inhibition is on record?
**A.** The inhibition was 11.4%.

**Q.** With `NC(=O)c1ccc(NC(=O)COC(=O)c2c3c(nc4ccccc24)/C(=C\c2ccc4c(c2)OCO4)CCC3)cc1` as the molecule, how does the inhibition read?
**A.** The inhibition was 64% (active).

**Q.** With `CC(C)S(=O)(=O)c1csc(NC(=O)Nc2ccc(Cl)cc2)c1Cl` as the molecule, how does the inhibition read?
**A.** Its inhibition is 60% (active).

**Q.** For `COc1ccccc1OCc1nc2ccccc2s1`, which inhibition is on record?
**A.** The inhibition was 21%.

**Q.** Which inhibition does the source give for `Nc1nonc1-n1nnc(C(=O)N/N=C/c2cc(Br)ccc2O)c1CSC1=NCCS1` here?
**A.** Its inhibition is 107% (active).

**Q.** With `CO/N=C(\C(=O)N[C@@H]1C(=O)N2C(C(=O)O)=C(COC(C)=O)CS[C@H]12)c1csc(N)n1` (stereo in doubt) as the molecule, how does the inhibition read?
**A.** Its inhibition is 33%.

**Q.** For `CNC(=S)NNC(=O)c1ccc(N(C)C)cc1`, which inhibition is on record?
**A.** The inhibition was -13.5%.

**Q.** With `COc1cc(/C=C(\C#N)c2nc3c(s2)CC(C)CC3)ccc1O` (stereo not drawn) as the molecule, how does the inhibition read?
**A.** Its inhibition is 10.1%.

**Q.** With `CC1Cc2ccccc2N1S(=O)(=O)c1ccc(Cl)nc1` (stereo not drawn) as the molecule, how does the inhibition read?
**A.** The inhibition was -1.93%.

**Q.** For `O=C(Nc1ccccc1-c1nnn(CC(=O)N2CCCc3ccccc32)n1)c1cccc(Cl)c1`, which inhibition is on record?
**A.** The inhibition was -0.017%.

**Q.** Which inhibition does the source give for `Cc1cc(N/N=C\c2ccc(Br)cc2)nc(-n2nc(C)cc2C)n1` here?
**A.** The inhibition was 102% (active).

**Q.** Which inhibition does the source give for `CCNc1nc(NC(C)C)nc(N2CC(=O)N(CC(=O)OCC)C2=N)n1` here?
**A.** The inhibition was 0.266%.
